Measured values published in PubChem BioAssay (NCATS).
Results filed as inconclusive are left out. Activity calls are given as the source filed them. Unless noted, calls follow the shape of the dose curve; as a rule, active = well fitted curve in the direction sought with a large enough effect; inconclusive = small, poorly fitted or top-dose-only effect, or another doubt; inactive = no such curve, though single readings can be large; an effect the other way counts as inactive or inconclusive.

Assays:
[1] = target: Atrial natriuretic peptide receptor 1 (Homo sapiens) (UniProt P16066); assay: Natriuretic polypeptide receptor (hNpr1) antagonism - Pilot screen (AID 1347049; calls by dose curve;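 also: agonist-evoked cGMP luminescence read 20 min after hNppA addition; series mostly up to about 58 µM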)
Outline: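 HEK293 cells co-expressing hNpr1 and the GloSensor pGS-40F cGMP luciferase sensor were preloaded with 2% GloSensor reagent for 2 h. Compounds were added for 30 min at room temperature, then cells were stimulated with 0.1 nM hNppA for 20 min before luminescence readout.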

[2] = target: Atrial natriuretic peptide receptor 2 (Homo sapiens) (UniProt P20594); assay: Natriuretic polypeptide receptor (hNpr2) antagonism - Pilot subtype selectivity assay (AID 1347050; calls by dose curve)
Outline: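 cGMP-sensor HEK293/hNpr2 cells; 2% GloSensor reagent 2 h RT; compounds 30 min; baseline luminescence read; 1 nM hNppC agonist 20 min RT; final luminescence read by CCD camera. Antagonism = reduced post-agonist signal.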

[3] = NS1 protein of Zika virus - qHTS assay to identify small molecule inhibitors in human HEK 293 cells (AID 1347053); also: nearly all actives have a fitted effect of over 55% in size; also: potency is read from the fitted curve at half-maximal effect
Outline: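 Inhibition of NS1 expression was scored in HEK 293 cells given compound 1 h ahead of MR766 virus (MOI = 0.5). Following 24 h at 37 C, two anti-NS1 antibodies generated a TR-FRET signal, scaled between uninfected and infected controls.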

[4] = target: Parathyroid hormone/parathyroid hormone-related peptide receptor (Homo sapiens) (UniProt Q03431); assay: qHTS for PTHR1 Agonists: Optimization Screen against the NCGC LOPAC library (AID 1347079);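 also: GloSensor cAMP luminescence in HEK-293 GP2 cells expressing human PTHR1 with IBMX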
Outline: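 Compounds were tested across a qHTS titration. PTHR1-expressing GP2 cells report cAMP rises via GloSensor luminescence after 1 hr compound exposure at 37C with IBMX present.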

[5] = qHTS of pediatric cancer cell lines to identify multiple opportunities for drug repurposing: Primary screen for TC32 cells (AID 1347089); also: nearly all actives have a fitted effect of over 60% in size
Outline: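 TC32 cells, 500-1,000/well in growth medium, compound-treated 48 h at 37 °C; viability from CellTiter-Glo luminescence. Primary screen: MIPE 11-point (0.78 nM–46 µM final), NPC 8-point (0.59 nM–46 µM final); confirmatory at 11-point dilutions.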

[6] = qHTS of pediatric cancer cell lines to identify multiple opportunities for drug repurposing: Primary screen for DAOY cells (AID 1347090); also: nearly all actives have a fitted effect of over 55% in size; also: potency is read from the fitted curve at half-maximal effect
Outline: (§1)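 Eight- or eleven-point concentration series, 48 h treatment at 37 degrees C in growth media; readout CellTiter-Glo luminescence. Potency and efficacy were taken from the concentration-response curves.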

[7] = qHTS of pediatric cancer cell lines to identify multiple opportunities for drug repurposing: Primary screen for SJ-GBM2 cells (AID 1347091); also: potency is read from the fitted curve at half-maximal effect
Outline: as §1

[8] = qHTS of pediatric cancer cell lines to identify multiple opportunities for drug repurposing: Primary screen for A673 cells (AID 1347092); also: nearly all actives have a fitted effect of over 45% in size; also: potency is read from the fitted curve at half-maximal effect
Outline: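 A673 cells (500-1,000 cells/well) were treated 48 hours at 37 degrees C with compounds at 11-point (0.78 nM to 46 µM) or 8-point (0.59 nM to 46 µM) dilutions. Viability read by CellTiter-Glo luminescence; concentration-response curves fitted.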

[9] = qHTS of pediatric cancer cell lines to identify multiple opportunities for drug repurposing: Primary screen for BT-37 cells (AID 1347094); also: potency is read from the fitted curve at half-maximal effect
Outline: (§2)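 Following a 5-hour attachment period, cells at 500-1,000/well received compounds and were cultured for 48 hours. CellTiter-Glo was added and luminescence read to estimate viable, metabolically active cells.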

[10] = qHTS of pediatric cancer cell lines to identify multiple opportunities for drug repurposing: Primary screen for NB-EBc1 cells (AID 1347095); also: potency is read from the fitted curve at half-maximal effect
Outline: as §2

[11] = qHTS of pediatric cancer cell lines to identify multiple opportunities for drug repurposing: Primary screen for U-2 OS cells (AID 1347096); also: nearly all actives have a fitted effect of over 50% in size; also: potency is read from the fitted curve at half-maximal effect
Outline: (§3)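 Cells (500-1,000/well) in growth media were settled 5 h at 37 degrees C, then given compounds for 48 h. Viability was read as CellTiter-Glo luminescence. Primary runs used MIPE at 11 points (0.78 nM-46 µM) and NPC at 8 points (0.59 nM-46 µM); follow-ups used 11 points.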

[12] = qHTS of pediatric cancer cell lines to identify multiple opportunities for drug repurposing: Primary screen for Saos-2 cells (AID 1347097); also: nearly all actives have a fitted effect of over 40% in size; also: potency is read from the fitted curve at half-maximal effect
Outline: as §2

[13] = qHTS of pediatric cancer cell lines to identify multiple opportunities for drug repurposing: Primary screen for NB1643 cells (AID 1347099); also: nearly all actives have a fitted effect of over 50% in size; also: potency is read from the fitted curve at half-maximal effect
Outline: as §2

[14] = qHTS of pediatric cancer cell lines to identify multiple opportunities for drug repurposing: Primary screen for LAN-5 cells (AID 1347100); also: potency is read from the fitted curve at half-maximal effect
Outline: as §3

[15] = qHTS of pediatric cancer cell lines to identify multiple opportunities for drug repurposing: Primary screen for BT-12 cells (AID 1347101); also: nearly all actives have a fitted effect of over 25% in size; also: potency is read from the fitted curve at half-maximal effect
Outline: (§4)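 Cells (500-1,000/well) rested 5 h, then received compounds for 48 h; metabolically active cells were measured by CellTiter-Glo luminescence. Final concentrations spanned up to 46 µM (MIPE, 11-point) or 0.59 nM-46 µM (NPC, 8-point) in primary screens, 11-point in follow-ups.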

[16] = qHTS of pediatric cancer cell lines to identify multiple opportunities for drug repurposing: Primary screen for Rh18 cells (AID 1347102); also: nearly all actives have a fitted effect of over 65% in size; also: potency is read from the fitted curve at half-maximal effect
Outline: as §3

[17] = qHTS of pediatric cancer cell lines to identify multiple opportunities for drug repurposing: Primary screen for SK-N-MC cells (AID 1347093); also: potency is read from the fitted curve at half-maximal effect
Outline: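 Metabolically active cells were quantified by ATP-dependent luminescence (CellTiter-Glo, 15 min at room temperature) following 48 h treatment. Cells had been plated at 500-1,000 per well and settled for 5 h beforehand.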

[18] = qHTS of pediatric cancer cell lines to identify multiple opportunities for drug repurposing: Primary screen for SK-N-SH cells (AID 1347098); also: nearly all actives have a fitted effect of over 65% in size; also: potency is read from the fitted curve at half-maximal effect
Outline: as §4

[19] = target: T1, Tyrosine-protein phosphatase non-receptor type substrate 1 (Homo sapiens) + Leukocyte surface antigen CD47 (Homo sapiens) (UniProt P78324+Q08722); assay: CD47-SIRPalpha protein protein interaction - LANCE assay qHTS validation (AID 1347057; active = well fitted curve in the direction sought with a large enough effect in the signal ratio, with a control signal flat, not every such curve was filed as active; the % refers to the signal ratio; also: series mostly up to about 38 µM)
Outline: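 First, His-tagged CD47 and Eu-labelled anti-His antibody met the compound for 30 min; next, site-specifically biotinylated SIRPalpha was added for 30 min; finally streptavidin-APC was added before reading the TR-FRET ratio.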

[20] = target: T1, Tyrosine-protein phosphatase non-receptor type substrate 1 (Homo sapiens) + Leukocyte surface antigen CD47 (Homo sapiens); assay: CD47-SIRPalpha protein protein interaction - HTRF assay qHTS validation (AID 1347058; active = well fitted curve in the direction sought with a large enough effect in the signal ratio, not every such curve was filed as active; the % refers to the signal ratio;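 also: recombinant soluble extracellular CD47 with His tag and biotinylated SIRPalpha domains; series mostly up to about 38 µM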)
Outline: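 TR-FRET read (Ch1/Ch2 ratio) of soluble extracellular CD47 and Avi-biotinylated SIRPalpha domains in PBS pH 7.4 with 0.05% IGEPAL; 7-point compound titration. Sequential 30 min room-temperature steps; non-biotinylated SIRPalpha as control inhibitor.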

Measured: Potency

Sequence of Atrial natriuretic peptide receptor 1 (Homo sapiens) (P16066 whole entry, looked up): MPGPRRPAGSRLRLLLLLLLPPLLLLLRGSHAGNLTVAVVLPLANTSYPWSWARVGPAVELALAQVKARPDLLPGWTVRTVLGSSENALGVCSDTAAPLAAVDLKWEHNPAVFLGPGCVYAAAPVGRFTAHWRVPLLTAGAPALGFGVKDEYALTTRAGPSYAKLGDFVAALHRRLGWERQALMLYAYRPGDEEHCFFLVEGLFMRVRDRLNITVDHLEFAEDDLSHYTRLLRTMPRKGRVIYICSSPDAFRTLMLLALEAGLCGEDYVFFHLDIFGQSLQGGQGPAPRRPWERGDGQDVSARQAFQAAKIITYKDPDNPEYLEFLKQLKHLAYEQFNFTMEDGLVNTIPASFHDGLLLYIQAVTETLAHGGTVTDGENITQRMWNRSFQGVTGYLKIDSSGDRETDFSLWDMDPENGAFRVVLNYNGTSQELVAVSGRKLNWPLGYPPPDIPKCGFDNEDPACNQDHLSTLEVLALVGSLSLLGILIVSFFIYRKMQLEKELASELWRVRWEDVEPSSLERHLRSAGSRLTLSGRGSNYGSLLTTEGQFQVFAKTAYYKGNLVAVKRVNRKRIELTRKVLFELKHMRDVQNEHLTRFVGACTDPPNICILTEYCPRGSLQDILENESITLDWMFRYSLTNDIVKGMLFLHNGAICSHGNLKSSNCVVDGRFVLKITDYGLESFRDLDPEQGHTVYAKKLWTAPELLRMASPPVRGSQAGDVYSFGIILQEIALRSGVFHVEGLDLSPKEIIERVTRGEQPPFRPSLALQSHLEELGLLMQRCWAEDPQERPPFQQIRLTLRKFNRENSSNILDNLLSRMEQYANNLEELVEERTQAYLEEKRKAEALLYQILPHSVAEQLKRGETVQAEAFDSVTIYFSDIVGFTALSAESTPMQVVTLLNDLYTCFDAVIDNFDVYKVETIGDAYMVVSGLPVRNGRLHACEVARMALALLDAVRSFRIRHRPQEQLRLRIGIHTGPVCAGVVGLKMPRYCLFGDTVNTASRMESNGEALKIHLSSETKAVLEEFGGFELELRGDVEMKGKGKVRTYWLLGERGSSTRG
T1 sequence (P78324 whole entry, looked up): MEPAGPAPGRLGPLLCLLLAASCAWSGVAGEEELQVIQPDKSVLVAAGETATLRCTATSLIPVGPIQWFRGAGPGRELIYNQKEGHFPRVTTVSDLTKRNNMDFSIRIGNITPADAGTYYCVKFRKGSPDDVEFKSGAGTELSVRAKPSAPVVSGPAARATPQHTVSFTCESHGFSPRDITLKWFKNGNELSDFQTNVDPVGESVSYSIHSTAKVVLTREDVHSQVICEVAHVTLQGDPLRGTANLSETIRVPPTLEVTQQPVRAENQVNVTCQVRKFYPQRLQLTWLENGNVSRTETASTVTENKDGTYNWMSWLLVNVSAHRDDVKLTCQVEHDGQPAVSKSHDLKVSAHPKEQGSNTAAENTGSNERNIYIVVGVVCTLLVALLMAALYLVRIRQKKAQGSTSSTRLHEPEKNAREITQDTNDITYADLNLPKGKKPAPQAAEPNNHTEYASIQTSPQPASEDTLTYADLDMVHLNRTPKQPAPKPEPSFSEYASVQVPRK
T1 sequence (Q08722 whole entry, looked up): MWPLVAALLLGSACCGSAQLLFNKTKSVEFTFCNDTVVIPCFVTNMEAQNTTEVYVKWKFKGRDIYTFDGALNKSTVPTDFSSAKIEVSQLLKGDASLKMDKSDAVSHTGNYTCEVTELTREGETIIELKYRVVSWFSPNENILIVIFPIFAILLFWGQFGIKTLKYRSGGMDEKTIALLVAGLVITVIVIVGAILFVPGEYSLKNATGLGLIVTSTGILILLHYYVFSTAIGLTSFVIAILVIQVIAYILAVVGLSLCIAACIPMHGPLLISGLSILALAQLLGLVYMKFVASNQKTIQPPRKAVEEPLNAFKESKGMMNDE
Sequence of Atrial natriuretic peptide receptor 2 (Homo sapiens) (P20594 whole entry, looked up): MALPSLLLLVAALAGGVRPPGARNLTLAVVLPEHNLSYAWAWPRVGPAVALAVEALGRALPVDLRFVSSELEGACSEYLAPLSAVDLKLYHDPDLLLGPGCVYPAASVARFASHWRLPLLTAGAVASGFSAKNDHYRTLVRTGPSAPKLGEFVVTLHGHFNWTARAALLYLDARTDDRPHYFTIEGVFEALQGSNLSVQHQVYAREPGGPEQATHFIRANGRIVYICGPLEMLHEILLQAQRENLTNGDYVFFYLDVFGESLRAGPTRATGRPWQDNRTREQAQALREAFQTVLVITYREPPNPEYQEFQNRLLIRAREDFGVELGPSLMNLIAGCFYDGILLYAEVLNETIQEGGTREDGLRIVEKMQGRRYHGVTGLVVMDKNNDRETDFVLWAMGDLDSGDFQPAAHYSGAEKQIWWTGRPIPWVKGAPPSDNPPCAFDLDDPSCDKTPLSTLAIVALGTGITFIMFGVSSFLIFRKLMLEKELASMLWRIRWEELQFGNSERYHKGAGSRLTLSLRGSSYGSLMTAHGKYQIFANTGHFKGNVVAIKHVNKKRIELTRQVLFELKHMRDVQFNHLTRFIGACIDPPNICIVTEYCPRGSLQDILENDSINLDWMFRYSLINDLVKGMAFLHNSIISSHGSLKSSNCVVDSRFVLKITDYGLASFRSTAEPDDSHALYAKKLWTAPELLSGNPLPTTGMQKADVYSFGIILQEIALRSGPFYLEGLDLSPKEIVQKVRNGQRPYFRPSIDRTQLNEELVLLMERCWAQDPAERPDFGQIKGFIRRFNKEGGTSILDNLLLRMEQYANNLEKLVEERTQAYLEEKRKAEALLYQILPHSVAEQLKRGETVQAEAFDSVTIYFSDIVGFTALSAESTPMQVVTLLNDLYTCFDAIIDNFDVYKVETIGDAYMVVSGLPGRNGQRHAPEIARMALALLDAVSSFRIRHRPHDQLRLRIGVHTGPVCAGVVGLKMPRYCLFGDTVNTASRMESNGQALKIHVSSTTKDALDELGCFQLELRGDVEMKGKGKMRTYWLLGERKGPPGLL
Sequence of Parathyroid hormone/parathyroid hormone-related peptide receptor (Homo sapiens) (Q03431 whole entry, looked up): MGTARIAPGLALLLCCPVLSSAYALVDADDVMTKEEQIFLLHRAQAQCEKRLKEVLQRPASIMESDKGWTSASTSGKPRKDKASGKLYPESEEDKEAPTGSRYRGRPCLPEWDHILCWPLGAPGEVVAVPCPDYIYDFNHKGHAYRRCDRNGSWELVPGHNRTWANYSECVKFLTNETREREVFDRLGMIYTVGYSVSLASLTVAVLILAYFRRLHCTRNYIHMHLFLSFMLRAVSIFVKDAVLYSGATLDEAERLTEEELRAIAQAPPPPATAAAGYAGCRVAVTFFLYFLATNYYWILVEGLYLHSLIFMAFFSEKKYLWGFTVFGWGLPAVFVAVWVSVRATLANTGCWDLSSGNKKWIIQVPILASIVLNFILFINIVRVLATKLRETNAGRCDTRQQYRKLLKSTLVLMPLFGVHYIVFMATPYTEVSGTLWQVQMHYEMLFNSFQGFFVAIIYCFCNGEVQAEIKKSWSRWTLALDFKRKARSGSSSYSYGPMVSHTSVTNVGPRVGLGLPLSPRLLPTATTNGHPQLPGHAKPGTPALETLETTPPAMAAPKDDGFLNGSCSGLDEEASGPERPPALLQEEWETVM

O=c1c(-c2ccc(O)cc2)coc2cc(O)ccc12
not listed: [17] | [18] | [19] | [20]
inactive: all other assays above

CC(=O)CCCCn1c(=O)c2c(ncn2C)n(C)c1=O
not listed: [19] | [20]
inactive: all other assays above

CC(C)(C)c1ccc(C(O)CCCN2CCC(C(O)(c3ccccc3)c3ccccc3)CC2)cc1 (stereo unspecified)
not listed: [1] | [14] | [18]
inactive: all other assays above

O=C1NCC2(CCN(CCc3ccccc3)CC2)O1
not listed: [5] | [6] | [9] | [15]
inactive: all other assays above

CC1(C)CCC2=C(O1)c1ccccc1C(=O)C2=O
inactive: [1] | [3] | [19] | [4] | [5] | [11]
active: [8] 23.5 µM | [17] 23.5 µM | [10] 18.7 µM | [12] 18.7 µM | [13] 23.5 µM | [15] 30.6 µM

NCCS
inactive: all assays above

CCn1cc(C(=O)O)c(=O)c2ccc(C)nc21
not listed: [9] | [15]
inactive: all other assays above

CCCCCN(C)CCC(O)(P(=O)(O)O)P(=O)(O)O
not listed: [3] | [6] | [9] | [17] | [19] | [20]
inactive: all other assays above

CCN(CC)CCNC(=O)c1ccc(N)cc1
not listed: [9]
inactive: all other assays above

COc1ccccc1N1CCN(CCCNc2cc(=O)n(C)c(=O)n2C)CC1
not listed: [3] | [10] | [15] | [17]
inactive: all other assays above

C[N+](C)(C)CCCCCC[N+](C)(C)C
not listed: [12] | [15]
inactive: all other assays above

CCCNC(=O)NS(=O)(=O)c1ccc(Cl)cc1
not listed: [3] | [5] | [17]
inactive: all other assays above

O=C(O)c1cc(-c2ccccc2)nc2ccccc12
active: [17] 49.1 µM
not listed: [1] | [2] | [4] | [19] | [20]
inactive: all other assays above

Cc1cccc(C)c1OCC(C)N (stereo unspecified)
not listed: [10] | [12] | [15] | [19] | [20]
inactive: all other assays above

CC(=O)O[C@]1(C(C)=O)CC[C@H]2[C@@H]3C=C(Cl)C4=CC(=O)[C@@H]5C[C@@H]5[C@]4(C)[C@H]3CC[C@@]21C
active: [12] 26.6 µM
not listed: [5] | [6] | [8] | [9] | [15] | [16] | [17] | [18]
inactive: all other assays above

O=c1cc(-c2ccc(O)cc2)oc2cc(O)cc(O)c12
active: [6] 14.8 µM | [7] 1.32 µM | [8] 1.18 µM | [9] 3.06 µM | [10] 4.69 µM | [13] 0.469 µM | [14] 3.32 µM | [15] 3.43 µM | [16] 2.35 µM
inactive: [1] | [2] | [3] | [19] | [4] | [5]

CCN(CC)C(=O)c1ccc(O)c(OC)c1
not listed: [6]
inactive: all other assays above

Clc1ccc(C(c2ccc(Cl)cc2)n2cc[n+](CC(OCc3ccc(Cl)cc3Cl)c3ccc(Cl)cc3Cl)c2)cc1 (stereo unspecified)
active: [3] 11.8 µM | [6] 23.5 µM | [7] 23.5 µM | [8] 18.7 µM | [17] 7.43 µM | [9] 21.7 µM | [10] 23.5 µM | [12] 11.8 µM | [18] 24.1 µM | [13] 23.5 µM | [14] 18.7 µM | [15] 21.7 µM | [16] 23.5 µM
inactive: [1] | [2] | [4] | [5]

CC(C)NCC(O)COc1cccc2[nH]ccc12 (stereo unspecified)
not listed: [9] | [10] | [12] | [17]
inactive: all other assays above

O=C1NC(=O)C(c2ccccc2)(c2ccccc2)N1
not listed: [3] | [12] | [15]
inactive: all other assays above

CC(=O)c1ccc(S(=O)(=O)NC(=O)NC2CCCCC2)cc1
inactive: all assays above

COc1cccc(-c2cc(=O)c3ccccc3o2)c1N
active: [17] 0.662 µM | [13] 20.9 µM
not listed: [2] | [5] | [6] | [8] | [18] | [20]
inactive: all other assays above

O=C(O)CCc1nc(-c2ccccc2)c(-c2ccccc2)o1
not listed: [3] | [15]
inactive: all other assays above

CCN1CCC[C@H]1CNC(=O)c1cc(S(N)(=O)=O)ccc1OC
not listed: [6] | [15]
inactive: all other assays above

CCN(CC)CCOC(=O)c1ccc(N)cc1
not listed: [6]
inactive: all other assays above

Clc1ccc(Cn2c(CN3CCCC3)nc3ccccc32)cc1
inactive: [1] | [19] | [20] | [4] | [7] | [17] | [10] | [11] | [13] | [14]

CC1=C(/C=C/C(C)=C/C=C/C(C)=C/C(=O)Nc2ccc(O)cc2)C(C)(C)CCC1
inactive: [1] | [2] | [19] | [20] | [4]
active: [8] 6.68 µM | [17] 6.68 µM | [9] 15.5 µM | [11] 26.6 µM | [15] 7.77 µM

O=C(NC1CCOCC1)c1ccc(-c2cc(-c3cn[nH]c3-c3ccccn3)ccn2)cc1
not listed: [1] | [2] | [4] | [19] | [20]
inactive: all other assays above
